TWEAK Fn14 block = inhibitors of TWEAK-Fn14 signaling, primary screen, luciferase reporter cells, uHTS. TWEAK-stimulated Fn14 reporter cells, luciferase luminescence, 8 h. inhibition, % at 10 µM. 360,000 tested, 2% active. AID 1159606, 2016; in the data active = inhibition above about 50%
LMP1 NFkB inh = EBV LMP1-driven NF-kappaB luciferase reporter inhibitors, primary screen, cell-based, luminescence, single point; LMP1-induced NF-kappaB luciferase reporter cells; inhibition, % at 12.5 µM; 350,000 tested, 0.69% active; AID 504558, 2011; in the data active = inhibition above about 41%;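 also: 0% = neutral control wells and 100% = reference inhibitor control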
TROY signal inh = inhibitors of TROY-driven NF-kB signaling, primary screen, Q293 LMP1-TROYcd cells, NF-kB luciferase, uHTS; 360,000 tested, 0.98% active; Q293 LMP1-TROYcd NF-kB luciferase reporter, 4 h; inhibition, % at 10 µM; AID 1347056, 2019;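 active = compounds whose plate-normalised and pattern-corrected inhibition of the luciferase reporter signal at the single screening dose is 50% or more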
Peg3 prom inh = Peg3 promoter-driven luciferase inhibitors, primary screen, cell-based, HeLa, luciferase luminescence. HeLa PEG-Prom luciferase reporter, overnight. inhibition, % at 20 µM. 360,000 tested, 1.7% active;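 active = inhibition of at least 50% at 20 µM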
HIF-2a inh = HIF-2a reporter inhibitors, primary screen, luminescence, 786-0 RCC cells; 786-0 RCC cells HIF-2a reporter, luciferase luminescence, overnight; inhibition, % at 18.8 µM; 360,000 tested, 0.72% active;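 active = inhibition of the luminescence signal of 40% or more relative to plate controls, in a single-dose primary screen at 18.75 µM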
TRPM1 prom inh = inhibitors of MITF-dependent TRPM1 promoter reporter, primary screen, cell-based, SK-MEL-5, single point, luciferase | SK-MEL-5 TRPM1 promoter luciferase, 24 h | inhibition, % at 12.5 µM | 330,000 tested, 0.83% active | AID 488899, 2010;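 active = mean inhibition across replicates of 60% or more, whatever share of single replicates reaches that level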
* marks the source's active call; other numbers are inactive results; nt = not tested or not shown. In the library only some 4% were active in any assay of this set; here they are far more common.

SMILES | TWEAK Fn14 block | LMP1 NFkB inh | TROY signal inh | Peg3 prom inh | HIF-2a inh | TRPM1 prom inh
CCC(=O)N1CCCC(C(=O)NS(=O)(=O)c2cc(C)c(Cl)cc2C)CC1 (stereo not given) | 1.6 | nt | -11.0 | 14.0 | 10.8 | nt
CC(C)Oc1ccc(CN2CCC2(C)C(=O)Nc2cccc(Oc3ccccc3)c2)cc1 (stereo not given) | 18.1 | nt | 1.7 | 3.1 | 18.4 | nt
O=C(CSc1ncccc1-c1nc2ccccc2[nH]1)N1CCCCC1 | 57.5* | 9.0 | 44.7 | 4.6 | -48.2 | 3.0
CCOC(=O)[C@]12CCC=C1N(Cc1ccc(Cl)cc1Cl)C(=O)[C@H](CC(=O)NCC13CC4CC(CC(C4)C1)C3)C2 | -4.4 | nt | 7.5 | nt | -11.8 | nt
CCc1ccc(/C=C2\SC(=S)N(CCCC(=O)NCCCN3CCOCC3)C2=O)cc1 | -26.5 | 36.3 | 17.8 | 83.6* | 82.7* | nt
Cc1c(OC(C)C(=O)O)ccc2c3c(c(=O)oc12)CCCC3 (stereo not given) | 56.3* | -4.2 | -6.1 | 0.7 | 15.8 | 9.0
Cc1ccc(S(=O)(=O)c2nc(S(C)(=O)=O)sc2NCC2CCCO2)cc1 (stereo not given) | 87.2* | -6.6 | nt | 21.8 | 1.0 | 1.5
CCOc1ccc(CN2CCN(Cc3c(C)nn(CC)c3C)CC2CCO)cc1 (stereo not given) | 75.6* | 0.8 | 0.5 | 6.8 | 6.1 | -5.5
COc1ccccc1C(=O)C1CCCN(C(=O)c2cnn(C(C)C)c2)C1 (stereo not given) | -0.4 | 2.8 | -11.6 | 4.8 | -11.1 | -4.7
CCOC(=O)c1ccc(NC(=O)c2nc[nH]c2C(=O)NC[C@@H](C)O)cc1 | -8.6 | 6.9 | 20.7 | -30.4 | -24.1 | nt
O=C(NCCc1c[nH]c2ccccc12)C1CCC(Cn2c(=S)[nH]c3ccccc3c2=O)CC1 (stereo not given) | 61.6* | 2.4 | 28.8 | 29.1 | 19.6 | -1.0
CCOc1ccc(N2C(=O)CC(Sc3nc(C)cc(C)n3)C2=O)cc1 (stereo not given) | -16.4 | 1.0 | -12.3 | 24.3 | 6.0 | 4.1
Cc1oc(-c2ccc(Cl)cc2)nc1CN1CCC(C(=O)N2CCc3ccccc3C2)CC1 | -15.9 | 7.5 | 7.3 | 79.4* | -32.4 | 22.4
CC(C)(C)c1ccc(C(O)c2ncc(-c3ccccc3F)[nH]2)cc1 (stereo not given) | 0.7 | nt | -28.4 | -31.6 | -55.8 | nt
CCOC(=O)c1[nH]c2ccc(OC)cc2c1NC(=O)CN1CCc2ccccc2C1 | 43.6 | 8.7 | 34.5 | 54.8* | 7.2 | 14.3
CCCCOCCCNc1ncnc2c1[nH]c1ccccc12 | 59.5* | 15.0 | 38.4 | 10.5 | 7.1 | 10.6
Cc1c(Cl)cccc1NC(=S)/C(=C(\[O-])c1ccc(Cl)s1)[n+]1ccccc1 | 11.1 | -3.5 | -10.7 | 58.1* | -9.7 | 19.9
O=C(NC1CC1)C1=C[C@@H](c2ccc(Br)cc2)C[C@@H](OCCCCO)O1 | 16.0 | 1.1 | 50.5* | -6.6 | -27.4 | -3.4
O=C(N/N=C/c1ccc(O)c2ncccc12)c1cccc(Br)c1 | 16.5 | -10.1 | 15.3 | 8.4 | 0.0 | 65.1*
O=S(=O)(NCC1CCCO1)c1ccc(Cl)nc1 (stereo not given) | -15.0 | -1.1 | -18.8 | 6.9 | 16.8 | -1.3
CC1(Cc2ccc(Cl)s2)C(=O)Nc2c(Cl)ccc(Cl)c21 (stereo not given) | 15.1 | nt | -1.6 | 16.6 | 5.4 | nt
CC(=O)Nc1ccc(N2CCOCC2)c(S(=O)(=O)Nc2ccccc2Cl)c1 | 15.5 | -9.3 | -10.9 | -2.0 | -3.7 | nt
O=C(COC(=O)/C=C/c1ccc(OC(F)F)cc1)Nc1cccc(S(=O)(=O)N2CCOCC2)c1 | -11.2 | 3.0 | 5.5 | 4.1 | 1.9 | 2.2
COc1cccc(S(=O)(=O)Nc2ccc3c(c2)OCCO3)c1 | 76.3* | -2.2 | 52.1* | 8.4 | 15.1 | 13.9
Cc1c(C)n(C(=O)CSc2nncn2C)c2ccccc12 | 2.6 | 4.0 | 11.3 | 17.5 | 7.9 | 4.2
CCOC(=O)c1ccc2nc(NC(C)=O)sc2c1 | -9.2 | -14.8 | -52.4 | -211.3 | -213.1 | -38.4
CC1(C(=O)Nc2ccc3c(c2)OCCO3)CCN1C(=O)C1(c2ccc(Cl)cc2)CC1 (stereo not given) | 59.0* | nt | 25.9 | 26.0 | 21.2 | nt

High-throughput results as filed in PubChem BioAssay.
